According to PubChem BioAssay:
Active and inactive are the calls of the source. Unless noted, how the calls were made is not given here.

Experiments:
[1] = anti-His antibody binders, primary screen, artefact control for SMM control protein annotation, biochemical, small-molecule microarray, 635 nm fluorescence (AID 1128); settings: anti-His Alexa647 antibody binding, higher = more signal;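 further: score merges feature fluorescence with signal-to-noise for each printed compound spot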
[2] = tested on: Human papillomavirus type 1a E7 protein (residues 1-88); assay: HPV1a E7 small-molecule binders, primary screen, biochemical, small-molecule microarray, residues 1-88, 635 nm (AID 1129); settings: small-molecule microarray binding, fluorescence 635 nm; higher = more signal
[3] = molecular target: Focal adhesion kinase 1 (Homo sapiens) (UniProt Q05397); assay: small-molecule microarray binders of FAK, primary screen, biochemical, 635/667 nm fluorescence, BSA, DTT (AID 1130); settings: PTK2 binding, 635 nm fluorescence, higher = more signal;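 further: composite of spot emission at 667 nm and signal to noise over triplicate slides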
Chain of Focal adhesion kinase 1 (Homo sapiens) (Q05397 whole entry, looked up): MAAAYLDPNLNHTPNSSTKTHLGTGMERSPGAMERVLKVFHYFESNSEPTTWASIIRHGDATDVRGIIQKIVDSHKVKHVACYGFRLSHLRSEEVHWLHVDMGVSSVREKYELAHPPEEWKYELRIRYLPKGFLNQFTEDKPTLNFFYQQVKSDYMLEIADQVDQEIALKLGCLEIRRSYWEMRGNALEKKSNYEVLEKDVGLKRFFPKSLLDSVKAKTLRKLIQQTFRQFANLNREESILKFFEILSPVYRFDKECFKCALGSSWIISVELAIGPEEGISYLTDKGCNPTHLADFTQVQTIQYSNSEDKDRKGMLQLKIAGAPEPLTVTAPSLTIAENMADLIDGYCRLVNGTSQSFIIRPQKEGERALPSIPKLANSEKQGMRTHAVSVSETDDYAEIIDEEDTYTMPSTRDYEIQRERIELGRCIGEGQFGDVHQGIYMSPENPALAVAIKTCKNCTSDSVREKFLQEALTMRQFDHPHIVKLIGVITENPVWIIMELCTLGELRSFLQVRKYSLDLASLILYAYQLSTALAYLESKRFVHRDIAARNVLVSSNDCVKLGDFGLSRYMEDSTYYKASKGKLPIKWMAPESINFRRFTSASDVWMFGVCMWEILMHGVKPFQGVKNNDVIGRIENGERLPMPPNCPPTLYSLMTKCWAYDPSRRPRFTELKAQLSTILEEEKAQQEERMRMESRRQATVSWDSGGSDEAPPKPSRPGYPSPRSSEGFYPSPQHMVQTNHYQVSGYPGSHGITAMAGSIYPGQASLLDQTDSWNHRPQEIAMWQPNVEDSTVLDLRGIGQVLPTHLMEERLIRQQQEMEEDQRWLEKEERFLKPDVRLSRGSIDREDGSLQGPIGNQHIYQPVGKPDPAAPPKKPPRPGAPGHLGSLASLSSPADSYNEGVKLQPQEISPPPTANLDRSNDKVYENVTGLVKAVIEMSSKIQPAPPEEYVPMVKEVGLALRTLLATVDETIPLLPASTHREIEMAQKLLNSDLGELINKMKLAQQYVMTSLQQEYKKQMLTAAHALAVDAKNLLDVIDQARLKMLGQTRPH

[4] = tested on: Fibrinogen (Alexa647-labelled); assay: fibrinogen binders on compound microarrays, profiling panel, artefact control for SMM control-protein annotation, biochemical, small-molecule microarray, 635/667 nm fluorescence (AID 1131); settings: fibrinogen-A647 binding fluorescence, higher = more signal;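 further: z-score merges 667 nm fluorescence with per-spot signal-to-noise over triplicate slides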
[5] = molecular target: Follistatin (Homo sapiens) (UniProt P19883); assay: follistatin binders on small-molecule microarrays, primary screen, biochemical, small-molecule microarray, 635/667 nm fluorescence (AID 1132); settings: FST binding, 635 nm fluorescence, higher = more signal
Chain of Follistatin (Homo sapiens) (P19883 whole entry, looked up): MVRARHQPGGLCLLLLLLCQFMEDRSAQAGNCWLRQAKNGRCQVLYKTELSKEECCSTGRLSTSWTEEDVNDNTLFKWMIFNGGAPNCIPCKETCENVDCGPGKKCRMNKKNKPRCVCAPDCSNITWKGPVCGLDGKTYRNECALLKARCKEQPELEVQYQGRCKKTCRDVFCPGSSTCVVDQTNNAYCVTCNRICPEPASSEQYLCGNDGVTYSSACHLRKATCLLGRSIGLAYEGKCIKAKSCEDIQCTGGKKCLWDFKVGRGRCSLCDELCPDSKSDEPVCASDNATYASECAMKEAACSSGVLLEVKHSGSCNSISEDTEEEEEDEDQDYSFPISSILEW

[6] = molecular target: Fibroblast growth factor 2 (Homo sapiens) (UniProt P09038); assay: FGF2 binders on small-molecule microarrays, primary screen, biochemical, small-molecule microarray, 635/667 nm fluorescence (AID 1133); settings: small-molecule microarray binding, FGF2, fluorescence 635/667; higher = more signal
Chain of Fibroblast growth factor 2 (Homo sapiens) (P09038 whole entry, looked up): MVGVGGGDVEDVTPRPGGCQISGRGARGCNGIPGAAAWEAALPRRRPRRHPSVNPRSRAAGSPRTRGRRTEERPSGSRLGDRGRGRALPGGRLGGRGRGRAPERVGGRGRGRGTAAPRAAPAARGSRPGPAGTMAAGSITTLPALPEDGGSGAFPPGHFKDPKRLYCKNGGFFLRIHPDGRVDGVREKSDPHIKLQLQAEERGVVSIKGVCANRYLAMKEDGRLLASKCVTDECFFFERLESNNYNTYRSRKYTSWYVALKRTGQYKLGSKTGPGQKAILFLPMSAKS

[7] = mitochondrial membrane potential change in A549 cells, profiling panel, cell-based, JC-1 fluorescence, basal, 24 h, 100 nL (AID 1138); settings: higher = more signal;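 further: A549 lung adenocarcinoma cells under basal conditions with no added stimulus; test concentration not given here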
[8] = tested on: Lefty1; assay: Lefty1 binders on small-molecule microarrays, primary screen, biochemical, small-molecule microarray, 635/667 nm fluorescence (AID 1139); settings: small-molecule microarray binding, fluorescence 635/667; higher = more signal
[9] = tested on: wheat germ agglutinin (Triticum aestivum), Alexa647-labelled; assay: wheat germ agglutinin binders on compound microarrays, profiling panel, artefact control for SMM control-protein annotation, biochemical, small-molecule microarray, 635/667 nm fluorescence (AID 1140); settings: WGA-A647 binding, 635 nm fluorescence, higher = more signal;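 further: score merges 667 nm feature emission with signal to noise over triplicate slides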
[10] = molecular target: Luciferin 4-monooxygenase (Photinus pyralis) (UniProt P08659); assay: firefly luciferase enzyme inhibitors, primary screen, biochemical, luminescence, purified enzyme, 2006 set (AID 1141); settings: SteadyGlo luminescence, 30 min, higher = more signal, called active from +8 up or from −8 down;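 further: cell-free assay with purified firefly luciferase at 100 ng per well in PBS; test concentration not given here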
Chain of Luciferin 4-monooxygenase (Photinus pyralis) (P08659 whole entry, looked up): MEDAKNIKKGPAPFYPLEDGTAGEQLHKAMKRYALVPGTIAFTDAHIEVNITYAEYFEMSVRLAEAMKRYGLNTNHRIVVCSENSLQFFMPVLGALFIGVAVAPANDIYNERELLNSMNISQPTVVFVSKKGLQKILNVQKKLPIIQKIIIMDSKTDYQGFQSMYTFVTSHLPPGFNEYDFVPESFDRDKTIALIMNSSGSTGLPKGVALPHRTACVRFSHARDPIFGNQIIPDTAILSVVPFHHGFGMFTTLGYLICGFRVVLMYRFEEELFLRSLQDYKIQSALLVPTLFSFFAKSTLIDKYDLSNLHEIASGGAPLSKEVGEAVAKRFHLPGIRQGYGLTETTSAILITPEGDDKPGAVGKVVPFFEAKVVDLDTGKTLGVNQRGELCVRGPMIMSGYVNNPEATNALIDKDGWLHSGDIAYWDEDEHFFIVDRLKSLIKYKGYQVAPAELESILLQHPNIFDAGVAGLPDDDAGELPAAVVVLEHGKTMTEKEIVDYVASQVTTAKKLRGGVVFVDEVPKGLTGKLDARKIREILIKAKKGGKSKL

[11] = tested on: Wnt5a (protein binding on small-molecule microarray); assay: Wnt5a binders on small-molecule microarray, primary screen, biophysical, 635/667 nm fluorescence (AID 1142); settings: 635 nm fluorescence, higher = more signal;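 further: fluorescence read at 667 nm with signal to noise per printed feature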
[12] = cell viability in Huh7 cells, primary screen, cytotoxicity control for HCV replication inhibitor project, CellTiter-Glo luminescence, basal, 48 h (AID 1143); settings: Huh7 HCV replicon, higher = more signal, called active from +8 up or from −8 down;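 further: Huh7 hepatoma cells carrying a hepatitis C replication reporter with no stimulus; test concentration not given here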
[13] = P. aeruginosa biofilm formation inhibitors, primary screen, PAO1 strain, BacTiter-Glo luminescence, LB-PBS (AID 1144); settings: 12 h, higher = more signal
[14] = CREB reporter modulators without forskolin, primary screen, cell-based, PC12, CRE-LacZ reporter, unstimulated (AID 1145); settings: no forskolin, luminescence, 4.5 h, higher = more signal, called active from +8 up or from −8 down
[15] = CREB reporter modulators under forskolin, primary screen, cell-based, PC12, CRE-LacZ reporter, forskolin-stimulated (AID 1146); settings: luminescence, 4.5 h, higher = more signal, called active from +8 up or from −8 down;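 further: PC12 cells with 6xCRE LacZ reporter stimulated by forskolin 10 µM; beta-galactosidase reporter signal reflecting CREB driven transcription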
[16] = molecular target: Streptavidin (Streptomyces avidinii) (UniProt P22629); assay: streptavidin binders on small-molecule microarray, primary screen, artefact control for SMM compound annotation, biophysical, 635/667 nm fluorescence (AID 1147); settings: streptavidin binding, higher = more signal;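 further: signal reflects streptavidin binding to arrayed compounds as a control protein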
Chain of Streptavidin (Streptomyces avidinii) (P22629 whole entry, looked up): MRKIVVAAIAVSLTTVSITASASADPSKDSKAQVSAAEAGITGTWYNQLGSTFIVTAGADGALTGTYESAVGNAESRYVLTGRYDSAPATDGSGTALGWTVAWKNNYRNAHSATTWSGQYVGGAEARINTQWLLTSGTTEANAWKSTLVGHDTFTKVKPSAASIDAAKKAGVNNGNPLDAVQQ

[17] = small-molecule binders of probe aInhba, primary screen, biochemical, small-molecule microarray, 635/667 nm fluorescence (AID 1148); settings: higher = more signal;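 further: score merges 667nm spot fluorescence with signal-to-noise for antibody binding to printed compounds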
[18] = molecular target: Torsin-1A (Homo sapiens) (UniProt O14656); assay: torsin A binders from cell lysate, primary screen, small-molecule microarray, wild-type, 635/667 nm (AID 1149); settings: COS7 hTOR1A-WT lysate, 635 nm fluorescence, higher = more signal
Chain of Torsin-1A (Homo sapiens) (O14656 whole entry, looked up): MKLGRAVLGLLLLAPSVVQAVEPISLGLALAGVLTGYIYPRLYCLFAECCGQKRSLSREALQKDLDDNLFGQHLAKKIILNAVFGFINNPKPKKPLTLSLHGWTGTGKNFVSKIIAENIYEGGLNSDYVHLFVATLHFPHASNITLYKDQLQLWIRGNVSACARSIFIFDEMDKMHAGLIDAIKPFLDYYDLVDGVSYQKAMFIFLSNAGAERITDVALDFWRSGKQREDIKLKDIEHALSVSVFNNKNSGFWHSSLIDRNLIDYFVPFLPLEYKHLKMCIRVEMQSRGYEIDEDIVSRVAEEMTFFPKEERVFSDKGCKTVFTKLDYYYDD

[19] = molecular target: Torsin-1A (Homo sapiens) (UniProt O14656); assay: small-molecule binders of mutant TOR1A in lysate, primary screen, cell lysate, small-molecule microarray, COS7 lysate, 635/667 nm fluorescence (AID 1150); settings: COS7 hTOR1A mutant lysate, 635 nm fluorescence, higher = more signal;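 further: score pools 667 nm emission and signal to noise measuring lysate protein binding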
[20] = tested on: Sonic hedgehog protein (Shh); assay: small-molecule binders of Shh protein, primary screen, biochemical, small-molecule microarray, 635/667 nm fluorescence (AID 1151); settings: small-molecule microarray binding, 635 nm fluorescence; higher = more signal;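 further: Shh protein binding to compounds spotted on small-molecule microarray slides; score combines spot fluorescence intensity with signal-to-noise across triplicate slides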

| Compound | composite z-score [1] | composite z-score [2] | composite z-score [3] | composite z-score [4] | composite z-score [5] | composite z-score [6] | z-score [7] | composite z-score [8] | composite z-score [9] | z-score [10] | composite z-score [11] | z-score [12] | z-score [13] | z-score [14] | z-score [15] | composite z-score [16] | composite z-score [17] | composite z-score [18] | composite z-score [19] | composite z-score [20] |
| --- | --- | --- | --- | --- | --- | --- | --- | --- | --- | --- | --- | --- | --- | --- | --- | --- | --- | --- | --- | --- |
| CCCCCCCCCCC(O)C1C=CC2C(=O)N(c3ccccc3)C(=O)C2N1Nc1ccc([N+](=O)[O-])cc1 (stereo not given) | 0.774 | 1.22 | 0.525 | 0.992 | 0.8 | 0.378 | 2.09 | 0.371 | 0.56 | 1.86 (inactive) | 0.207 | -2.71 (inactive) | -0.214 (inactive) | 0.285 (inactive) | 0.925 (inactive) | 0.811 | -0.0059 | 0.0415 | 0.227 | 0.358 |
| O=C1C2C=CC(C(O)c3ccc(B(O)O)cc3)N(Nc3ccc([N+](=O)[O-])cc3)C2C(=O)N1c1ccccc1 (stereo not given) | 0.359 | 1.21 | -0.164 | 0.843 | 1.13 | 0.284 | 0.0898 | 0.284 | 1.11 | 0.491 (inactive) | 0.263 | -0.307 (inactive) | -0.0903 (inactive) | -1.07 (inactive) | -2.26 (inactive) | 0.759 | 0.0785 | 0.363 | 0.286 | 0.221 |
| COCCCNC(=O)[C@]1(Cc2ccccc2N=[N+]=[N-])N=C(c2ccc(OCCCO)cc2)O[C@@H]1c1ccccc1CN=[N+]=[N-] | 2.33 | 1.22 | 0.631 | 0.947 | 1.35 | 0.449 | -0.418 | 0.231 | 1.12 | -2.5 (inactive) | 0.823 | -5.15 (inactive) | -0.421 (inactive) | 0.825 (inactive) | -1.47 (inactive) | 1.11 | 0.442 | 0.673 | 0.57 | 0.26 |
| Cc1ccc(F)cc1S(=O)(=O)N[C@@H]1CCN(Cc2ccc(C(F)(F)F)cc2)C1 | -0.175 | -0.704 | -0.0343 | -0.292 | 0.277 | -0.456 | 0.197 | 0.22 | -0.655 | -0.0404 (inactive) | -0.192 | -4.39 (inactive) | 1.2 (inactive) | 3.48 (inactive) | 0.777 (inactive) | -0.381 | -0.208 | -0.181 | 0.319 | 0.451 |
| COCCCNC(=O)[C@@]1(Cc2ccccc2I)c2ccccc2C(=O)N(Cc2ccccc2)[C@H]1c1ccc(CO)cc1 | 0.536 | -0.726 | -0.548 | -1.03 | -1.6 | -1.21 | 1.28 | -1.94 | -1.27 | -0.751 (inactive) | -0.433 | -2.44 (inactive) | 0.202 (inactive) | 0.145 (inactive) | -1.06 (inactive) | -1.38 | -0.176 | -0.79 | -0.332 | -0.892 |
| C=CCOC(=O)[C@H]1[C@@H]2C(=O)O[C@@H](c3ccccc3)[C@@H](c3ccccc3)N2[C@@H](c2ccc(OCCOC(=O)[C@@H]3C[C@@H]4C(=O)NCC(=O)N4[C@@H]3c3ccc(O)cc3)cc2)[C@]12C(=O)Nc1ccc(I)cc12 | 1.59 | 1.22 | 2.17 | 0.597 | 1.41 | 1.65 | -1.17 | 1.24 | 0.763 | -0.978 (inactive) | 1.07 | 0.586 (inactive) | 0.183 (inactive) | 0.0003 (inactive) | -0.53 (inactive) | 0.205 | -0.125 | 1.02 | 1.18 | 2.04 |
| CC(C)[Si]1(C(C)C)O[C@@H](c2ccccc2)c2cc(-c3ccc(-c4ccc(Cl)c(Cl)c4)o3)nc(CCc3ccccc3)c21 | -0.203 | -0.339 | -0.389 | -1.27 | -2.16 | -0.614 | -0.107 | -1.08 | -1.58 | -0.7 (inactive) | -0.306 | -1.03 (inactive) | 0.251 (inactive) | 0.367 (inactive) | 1.52 (inactive) | -0.549 | -0.204 | -0.555 | -0.181 | -0.74 |
| CCOC(=O)C1=CC[C@@H](c2ccccc2)N(S(=O)(=O)c2ccc(C)cc2)[C@H]1c1ccc(C#N)cc1 | 1 | 1.19 | 0.456 | 0.931 | -0.0375 | -0.732 | 2.11 | -0.507 | 1.23 | 1.23 (inactive) | 0.344 | -2.07 (inactive) | 0.742 (inactive) | 1.42 (inactive) | 0.0633 (inactive) | 1.31 | 0.066 | -0.0412 | 0.389 | -0.428 |
| CC(C)(C)OC(=O)CC[C@@]1(C(=O)N2CCOCC2)N=C(c2ccc(OCCCO)cc2)O[C@@H]1c1ccccc1N=[N+]=[N-] | 3.1 | 1.29 | 0.288 | 1.01 | 1.36 | 1.22 | 1.9 | 0.885 | 0.987 | -10.6 (active) | 1.23 | -1.61 (inactive) | 0.321 (inactive) | 0.0686 (inactive) | -0.713 (inactive) | 1.93 | 0.27 | 0.802 | 1.11 | 0.535 |
